The values below come from PubChem BioAssay (EPA / NIEHS).

Results filed as inconclusive are left out. Activity calls are given as the source filed them. Rule for the calls: active = hit-call score of the fitted dose curve at least 0.9, where 1 is the maximum; inconclusive = response in the unintended direction; inactive = score below 0.9.

Chain of Retinoic acid receptor RXR-alpha (Homo sapiens) (P19793 whole entry, looked up, the tested form may be a part): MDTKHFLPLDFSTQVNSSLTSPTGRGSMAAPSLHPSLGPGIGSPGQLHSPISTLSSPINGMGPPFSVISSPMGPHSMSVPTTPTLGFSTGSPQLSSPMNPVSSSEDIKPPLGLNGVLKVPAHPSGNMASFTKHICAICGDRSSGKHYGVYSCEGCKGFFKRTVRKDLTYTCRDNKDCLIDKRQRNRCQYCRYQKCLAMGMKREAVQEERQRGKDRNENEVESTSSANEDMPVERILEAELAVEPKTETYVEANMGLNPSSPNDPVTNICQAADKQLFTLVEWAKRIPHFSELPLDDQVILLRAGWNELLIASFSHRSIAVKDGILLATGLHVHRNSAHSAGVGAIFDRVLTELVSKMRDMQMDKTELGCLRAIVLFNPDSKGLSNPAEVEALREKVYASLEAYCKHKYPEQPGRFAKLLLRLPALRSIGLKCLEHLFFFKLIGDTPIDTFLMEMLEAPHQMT

The target in one assay is Retinoic acid receptor RXR-alpha (Homo sapiens) (UniProt P19793). The assay is described as follows: ATG_RXRa_TRANS: Attagene TRANS-FACTORIAL HepG2 Assay for human Retinoid X Receptor alpha (RXRa) (AID 2283012). Summed up:
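HepG2 cells transiently transfected with GAL4-UAS reporter units and chimeric RXRa-Gal4 protein, treated 24 h. Reporter mRNA measured by RT-PCR, fluorescent labelling, HpaI digestion and capillary electrophoresis. Induction fitted against DMSO.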
On to `CCCCCCCCCCCCCCCCCC#N`, for which the call was inactive.
On the same count and under the same terms, with `CC(C)(C)c1n[nH]c(=O)n(N)c1=O` the entry was “inactive”.
Consider `Cc1c(C)c([N+](=O)[O-])c(C(C)(C)C)c([N+](=O)[O-])c1C`, for which the half-maximal activity concentration (AC50) – broadly, the midpoint of the concentration-response curve, whichever way the signal moves – is 12.7 µM (active).
Take `C=C1[C@H]2CC[C@@H]3[C@H]2C(C)(C)CCC[C@]13C`: the result was inactive.
The same measure, in the same setting: the result for `Clc1nc2ccccc2s1` reads “inactive”; that for `Cc1cccc(OCCOc2cccc(C)c2)c1`, “inactive”.
Same read-out and setting: with `Cc1cccc(N)n1` the entry was “inactive”; with `OCCNCc1ccccc1`, “inactive”.
The same measure, in the same setting: with `NC(=O)C1CO1` (centres undefined) the entry was “inactive”; with `SCCc1cnccn1`, “inactive”.
With `CC1=CC[C@H](C(C)C)C=C1`, the molecule was classed as inactive.
For `C=C(C)[C@H]1CC=C(C)CC1`, the molecule was called inactive.
Still for that read-out and setting: with `CC(C)CCCCCOC(=O)CCS` the entry was “inactive”; with `CCC(CC)C(=O)O`, “inactive”; with `NC(=O)c1ccccc1O`, “inactive”.
`OCCCS`: the outcome was inactive.
The same measure, in the same setting: the result for `C[Si](C)(C)O[Si](O)(O)O` reads “inactive”; that for `CCCCCCC(O)CO` (centres undefined), “inactive”.
The same measure, in the same setting: with `CC(=O)Nc1nnc(S(N)(=O)=O)s1` the entry was “inactive”.
Same read-out and setting: the result for `C[C@]12CCC(=O)C=C1CC[C@@H]1[C@@H]2C(=O)C[C@@]2(C)[C@H]1CC[C@]2(O)C(=O)CO` reads “inactive”; that for `NC(=O)N=NC(N)=O`, “inactive”.
With `C=C[C@](C)(O)CC[C@@H]1[C@@]2(C)CCCC(C)(C)[C@@H]2CC[C@@]1(C)O`, the outcome was inactive.
Still for that read-out and setting: the result for `CCCCCC/C=C\CCCCCCCC(=O)O` reads “inactive”; that for `COC(=O)c1cc(Cl)ccc1[N+](=O)[O-]`, “inactive”; that for `CCCC(=O)OCc1ccccc1`, “inactive”.
On the same count and under the same terms, the result for `CCC(C)C=O` (centres undefined) reads “inactive”.
Still for that read-out and setting: with `O=c1n(CCO)c(=O)n(CCO)c(=O)n1CCO` the entry was “inactive”.
In the case of `CCCCCCCCCCCCCCCC(=O)OCC`, the call was inactive.
The same measure, in the same setting: with `CCOC(=O)CC(C(C)=O)C(C)=O` the entry was “inactive”; with `C[C@]12C=CC(=O)C=C1CC[C@@H]1[C@@H]2[C@@H](O)C[C@@]2(C)[C@H]1CC[C@]2(O)C(=O)CO`, “inactive”; with `CC(C)c1ccc(C#N)cc1`, “inactive”.
On the same count and under the same terms, the result for `CCOC(=O)N1CCC(=C2c3ccc(Cl)cc3CCc3cccnc32)CC1` reads “inactive”; that for `O=[N+]([O-])C1(Br)COCOC1`, “inactive”; that for `O=C(/C=C/C=C/c1ccc2c(c1)OCO2)N1CCCCC1`, “inactive”.
Same read-out and setting: the result for `C=CC(C)(C)C` reads “inactive”; that for `CC1=NC(C)OC1C` (centres undefined), “inactive”.
Turning to `N#CCc1ccc(Cl)cc1Cl`, the result was inactive.

The target of a further assay is human Retinoid X Receptor beta (RXRb), RXRB (gene 6257) (UniProt P28702). The assay is described as follows: ATG_RXRb_TRANS: Attagene TRANS-FACTORIAL HepG2 Assay for human Retinoid X Receptor beta (RXRb) (AID 2283013). Summed up: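 HepG2 cells were transiently transfected with multiplexed GAL4-UAS reporters and a chimeric RXRb-Gal4 construct, then exposed for 24 h. Reporter mRNA was quantified by RT-PCR, FAM labeling, HpaI digestion and capillary electrophoresis; gain of signal was scored against DMSO.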
Chain of human Retinoid X Receptor beta (RXRb), RXRB (gene 6257) (P28702 whole entry, looked up, the tested form may be a part): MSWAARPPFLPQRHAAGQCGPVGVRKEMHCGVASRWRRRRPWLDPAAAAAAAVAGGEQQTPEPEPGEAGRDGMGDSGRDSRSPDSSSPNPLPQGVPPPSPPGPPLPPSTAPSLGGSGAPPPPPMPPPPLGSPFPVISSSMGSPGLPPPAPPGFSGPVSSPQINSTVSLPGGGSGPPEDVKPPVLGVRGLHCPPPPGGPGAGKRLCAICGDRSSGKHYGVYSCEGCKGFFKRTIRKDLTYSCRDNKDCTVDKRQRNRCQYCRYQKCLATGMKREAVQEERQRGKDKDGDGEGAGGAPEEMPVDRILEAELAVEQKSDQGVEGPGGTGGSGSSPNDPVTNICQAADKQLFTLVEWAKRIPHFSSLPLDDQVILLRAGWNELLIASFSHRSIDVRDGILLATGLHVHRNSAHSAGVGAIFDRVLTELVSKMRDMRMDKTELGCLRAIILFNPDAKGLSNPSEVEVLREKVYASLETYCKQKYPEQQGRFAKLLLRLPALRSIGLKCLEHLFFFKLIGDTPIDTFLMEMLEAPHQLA
For `Cc1c(C)c([N+](=O)[O-])c(C(C)(C)C)c([N+](=O)[O-])c1C`, the AC50 was 1.7 µM (active).
Turning to `C=C1[C@H]2CC[C@@H]3[C@H]2C(C)(C)CCC[C@]13C`, the outcome was inactive.
Still for that read-out and setting: with `NC(=O)C1CO1` (centres undefined) the entry was “inactive”.
As to `CC1=CC[C@H](C(C)C)C=C1`, the AC50 was 40.2 µM (active).
For the molecule `C=C(C)[C@H]1CC=C(C)CC1`, the result was inactive.
Consider `CC(C)CCCCCOC(=O)CCS`, for which the outcome was inactive.
`C[Si](C)(C)O[Si](O)(O)O`: the molecule was classed as inactive.
Same read-out and setting: with `C[C@]12CCC(=O)C=C1CC[C@@H]1[C@@H]2C(=O)C[C@@]2(C)[C@H]1CC[C@]2(O)C(=O)CO` the entry was “inactive”.
As for `CCCCCC/C=C\CCCCCCCC(=O)O`, the AC50 was 77 µM (active).
As to `CCCCCCCCCCCCCCCC(=O)OCC`, the outcome was inactive.
Take `O=[N+]([O-])C1(Br)COCOC1`: the molecule was classed as inactive.
The same measure, in the same setting: the result for `N#CCc1ccc(Cl)cc1Cl` reads “inactive”.
